# Screen size: about 310,000 compounds; about 14,000 (4.5%) showed an effect of 50% or more. The effect is printed as a negative number. The sample as a whole holds a higher share of strong results than the screen did.
# Biological target: human ether-à-go-go-related gene (hERG) potassium channel (human, UniProt Q12809)
# Test: primary screen, population patch clamp on CHO cells stably expressing hERG; higher = less effect of the substance
# 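Note: peak tail current of the secondary pulse compared with the same well before compound.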
# Chain of human ether-à-go-go-related gene (hERG) potassium channel (Q12809 whole entry, looked up): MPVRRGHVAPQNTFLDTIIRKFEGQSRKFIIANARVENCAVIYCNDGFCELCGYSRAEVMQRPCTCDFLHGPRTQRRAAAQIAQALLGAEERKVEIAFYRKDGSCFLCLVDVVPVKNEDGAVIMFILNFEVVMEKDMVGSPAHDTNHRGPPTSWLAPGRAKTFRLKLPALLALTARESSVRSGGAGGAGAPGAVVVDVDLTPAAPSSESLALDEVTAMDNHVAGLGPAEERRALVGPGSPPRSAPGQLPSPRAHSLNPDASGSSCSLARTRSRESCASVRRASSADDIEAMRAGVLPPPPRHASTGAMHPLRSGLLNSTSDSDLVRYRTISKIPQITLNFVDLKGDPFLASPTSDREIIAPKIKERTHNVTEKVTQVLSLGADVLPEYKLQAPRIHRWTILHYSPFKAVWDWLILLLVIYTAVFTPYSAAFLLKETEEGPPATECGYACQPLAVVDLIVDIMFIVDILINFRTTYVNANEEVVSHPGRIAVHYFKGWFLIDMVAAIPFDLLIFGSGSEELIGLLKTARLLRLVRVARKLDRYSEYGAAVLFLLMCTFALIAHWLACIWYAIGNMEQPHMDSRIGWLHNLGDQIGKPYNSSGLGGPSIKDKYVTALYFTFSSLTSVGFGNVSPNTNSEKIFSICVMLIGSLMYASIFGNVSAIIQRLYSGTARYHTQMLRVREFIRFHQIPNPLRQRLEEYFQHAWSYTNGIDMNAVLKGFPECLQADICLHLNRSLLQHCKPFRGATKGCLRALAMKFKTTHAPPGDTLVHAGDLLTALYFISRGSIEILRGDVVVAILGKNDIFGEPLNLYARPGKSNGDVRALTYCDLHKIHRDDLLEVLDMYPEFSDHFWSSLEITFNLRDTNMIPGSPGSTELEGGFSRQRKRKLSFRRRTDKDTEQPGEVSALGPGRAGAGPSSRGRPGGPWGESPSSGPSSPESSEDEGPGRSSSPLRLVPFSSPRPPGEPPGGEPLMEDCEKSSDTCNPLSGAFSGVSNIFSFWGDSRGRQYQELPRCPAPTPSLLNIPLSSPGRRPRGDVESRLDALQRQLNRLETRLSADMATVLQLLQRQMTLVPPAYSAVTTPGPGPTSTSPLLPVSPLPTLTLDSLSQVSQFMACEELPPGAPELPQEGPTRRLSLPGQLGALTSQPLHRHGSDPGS
row,Structure (SMILES),"hERG current change (%, negative = inhibition) at 10uM [%]"
1,O=S1(=O)CCOC[C@H](Cc2ccccc2)N1Cc1ccccc1,-37.8
2,CCN(c1ccc(NC(=O)COC(=O)CCC(=O)c2ccc(F)cc2)cc1)C(C)C,-4.95
3,CCOc1ccc(NC(=O)N2C[C@H]3C[C@@H](C2)c2cccc(=O)n2C3)cc1,8.54
4,Cc1onc(-c2ccccc2Cl)c1C(=O)Nc1cccc(-c2cn3cccnc3n2)c1,-24.8
5,CSc1ccccc1C(=O)C1CCCN(C(=O)c2cc(C(C)C)no2)C1 (centres unmarked),-69.6
6,CCOc1ccc(CN2CCN(C(=O)Cc3ccccc3)CC2)cc1.O=C(O)C(=O)O,-44.1
7,Cc1c(NC(=O)C(c2ccccc2)c2ccccc2)cccc1C(=O)O,16
8,CCc1nn(C(C)C(=O)N2CC(C)CC(C)C2)c(=O)c2cc3occc3n12 (centres unmarked),-7.58
9,O=C(NCc1ccccn1)C1CC(=O)N(C2CCCC2)C1 (centres unmarked),9.62
10,COc1ccc(CN(C)CC(=O)Nc2ccc(SC(F)F)cc2)cc1OC,-76.2
11,CCN(CC)S(=O)(=O)c1ccc(F)c(C(=O)OC2CC(C)OC2=O)c1 (centres unmarked),-2.4
12,COc1cc(/C=C/CO)cc(OC)c1OC/C=C(\C)CCC=C(C)C,1.34
13,O=C(CSc1nnc(SCc2ccc(F)cc2)s1)Nc1ccc(C(=O)O)cc1,18.6
14,CC(C)(C)NC(=O)CN(CCN1CCOCC1)C(=O)CNS(=O)(=O)c1ccccc1,19.4
15,Cc1noc2ncnc(Sc3ccc(Br)cc3)c12,-50.8
16,CC(C)Cc1nnc(NC(=O)CCC(=O)NC2CC2)s1,21.9
17,COc1ccccc1/C=C/CN1CCSCC1,-3.74
18,O=C(/C=C/c1ccc([N+](=O)[O-])cc1)N1CCN(c2ccccc2F)CC1,-34.2
19,Cc1ccc(NC(=S)N(CCCN2CCC(C)CC2)Cc2ccco2)cc1C,-70.3
20,O=C(CN1CCN(CC(=O)Nc2ccccc2C(F)(F)F)CC1)Nc1ccccc1F,-30.2
21,Cc1cccc(N2CCN(Cc3nc(-c4cccc(Cl)c4)oc3C)CC2)n1,-21
22,COc1ccccc1N1CCN(C(=O)C(CC(C)C)NC(=O)C2CCCCC2)CC1 (centres unmarked),-16.6
23,C=CCSC1=C(C#N)C2(CCCCC2)C(C#N)C(=O)N1 (centres unmarked),-3.87

row,Structure (SMILES),"hERG current change (%, negative = inhibition) at 10uM [%]"
1,CCNC(=O)c1ccccc1NC(=O)c1cccc(S(=O)(=O)N2CCC(C)CC2)c1,-55.4
2,CCCCNC(=O)/C(=C\c1ccc([N+](=O)[O-])o1)NC(=O)c1ccccc1,-39.8
3,O=C(c1ccc2nc(-c3ccco3)c(-c3ccco3)nc2c1)N1CCN(c2ccccc2)CC1,-15.4
4,Fc1ccc(NCc2nnc(SCc3nnc(-c4ccccc4)o3)n2CC2CCCO2)cc1 (centres unmarked),-53.1
5,CCc1ccc(NC2=NC(C(=O)NC3CCCCC3)CC(=O)N2)cc1 (centres unmarked),14.9
6,CCOc1ccc(NC(=O)CSc2nnc(C3CC3)n2C2CC2)cc1,-15.7
7,CNc1cnn(-c2ccc(C)cc2)c(=O)c1Sc1ccc(C)cc1,-8.7
8,CC(C)N1CCN(Cc2cccn2-c2ccccn2)CC1CCO (centres unmarked),-31.2
9,CCOC(=O)c1ccc(NC(=O)c2cccc(C)c2[N+](=O)[O-])cc1,4.73
10,CCOc1ccc(Nc2cc(C)nc3ccc(C)cc23)cc1,-69.6
11,CCCOc1ccc(-c2c(C(=O)N/N=C/c3ccccc3)nnn2-c2nonc2N)cc1,4.98
12,CCN1/C(=C/c2ccc3cccc(C)c3[n+]2CC)Sc2ccccc21.[I-],-75
13,CCOCCCN(C)C1CCN(C(=O)c2oc3ccccc3c2NC(=O)Cc2cccc([N+](=O)[O-])c2)CC1,-75.3
14,O=C(COc1ccccc1Cl)N1CCCC(N2CCN(c3ccc(F)cc3)CC2)C1 (centres unmarked),-65.8
15,COc1cccc(CNC(=O)CCC2CCCN(C(=O)c3cccc(Cl)c3)C2)c1 (centres unmarked),-20.9
16,CC1=CC(C)(C)N=C(Nc2nc(C)c3cc(C)cc(C)c3n2)N1,-63.5
17,C=C(C)CSc1nc2c(c(=O)[nH]c(=O)n2C)n1Cc1ccccc1,-12.3
18,[Br-].c1ccc(-c2c[n+]3c(n2-c2ccccc2)SCC3)cc1,-28.4
19,O=C(/C=C/c1ccccc1)N1CCN(C(=O)c2ccco2)CC1,-28.6
20,COc1ccccc1N1C(=O)CC(N2CCN(c3ccc([N+](=O)[O-])cc3)CC2)C1=O (centres unmarked),-68.6
21,C#CCOCCOCCOCCNc1nc(N2CCN(C(=O)CCCCCCCCCCNC(=O)Cn3cc(C[C@@H](C)O)nn3)CC2)nc(N2CCN(C(=O)CCCCCCCCCCNC(=O)[C@H](CCCN=C(N)N)n3cc(C[C@@H](C)CC)nn3)CC2)n1,3.82
22,CC(=O)Nc1ccc(C(=O)N2CCN(S(=O)(=O)c3ccc4c(c3)OCCCO4)CC2)cc1,5.45
23,CCCOC(=O)c1ccc(NC(=O)Oc2ccccc2)cc1,3.21

row,Structure (SMILES),"hERG current change (%, negative = inhibition) at 10uM [%]"
1,CN1CCN(Cc2ccc(-c3ccc(Cl)cc3)o2)CC1,-31.7
2,Cc1sc2ncnc(SCC(=O)N3CCCC3)c2c1C,2.1
3,CN1CCN(C2=Cc3ccccc3Sc3cc(F)c(Cl)cc32)CC1.O=C(O)/C=C\C(=O)O,-12.4
4,O=C(O)CCCN1C(=O)/C(=C\C(Cl)=C\c2ccccc2)SC1=S,13.6
5,CC(C)c1cc(C(=O)N2CCCC(C(=O)c3ccc4ccccc4c3)C2)on1 (centres unmarked),-21.8
6,Cc1ccc(C(=O)N/C(=C\c2ccco2)C(=O)NCCN2CCOCC2)cc1,-23.2
7,N#Cc1nc(-c2ccc(OCc3ccccc3)cc2)oc1NCc1ccco1,7.75
8,CN1CCN(C(=O)C2CCC(=O)N(CCc3cccc(F)c3)C2)CC1 (centres unmarked),12.3
9,O=C(Nc1ccc2c(c1)OCO2)c1cc(-c2ccc(O)cc2)on1,22.4
10,Cc1ccc(S(=O)(=O)N2CCOCC2)cc1C(=O)NCc1ccccc1CN1CCCC1,-53
11,CCN1CCN(CCNC(=O)c2ccc3c(c2)N(Cc2ccc(F)cc2)C(=O)/C(=C/c2ccccc2)S3)CC1,-42.7
12,COCCCn1c(=N)c(C(=O)NCC2CCCO2)cc2c(=O)n3ccccc3nc21 (centres unmarked),-64.3
13,Cc1ccc(-c2nc(=O)[nH]c3ccccc23)cc1,-20
14,O=C(O)CCC(=O)N1CCN(Cc2ccc3c(c2)OCO3)CC1,11.6
15,CCCC(=O)Nc1ccc2nc(SCC(=O)N3CCCC3)sc2c1,2.52
16,CCC(C)(C(=O)NC1CCCCC1)N(Cc1ccco1)C(=O)CC1NC(=O)NC1=O (centres unmarked),5.88
17,O=C(NCc1ccco1)c1c2c(nc3ccccc13)CCC2,-24.8
18,CC(OC(=O)CCC(=O)c1cccs1)C(=O)NC1CCCCC1C (centres unmarked),-6.24
19,C[C@H]1CN=C(N(C)C)N1CCCCc1ccccc1,-25.5
20,Cc1ccc2c(CC(=O)NCCc3ccc(S(N)(=O)=O)cc3)coc2c1,-2.43
21,COc1cc(CNCCCN2CCOCC2)ccc1OCC(=O)NC(C)(C)C.Cl,21
22,CCOc1ccc(C2CC(c3cccc(OC)c3)Nc3nc(N)nn32)cc1 (centres unmarked),-26
23,CC(C)(CNC(=O)c1cc(Cl)c(O)c(Cl)c1)N1CCCCC1,4.69

row,Structure (SMILES),"hERG current change (%, negative = inhibition) at 10uM [%]"
1,Nc1sc(-c2ccccc2)cc1C(=O)N/N=C/c1ccc(Cl)cc1,18.1
2,O=C(c1ccc(Cl)c([N+](=O)[O-])c1)N1CCN(S(=O)(=O)c2ccc(Cl)cc2)CC1,-11.3
3,Cc1ccc2c(c1)nnn2C1CCN(CC(=O)Nc2ccc3c(c2)OCCO3)CC1,-55.5
4,O=C(Nc1ccccc1)c1cc2ccccc2o1,-7.55
5,CCCC(=O)NCc1cc(-c2nn(C)c(=O)c3ccccc23)ccc1OC,7.01
6,CCc1ccc(C(=O)Nc2cccc(-c3nn[nH]n3)c2)s1,16.9
7,COC(=O)c1ccccc1NC=C1C(=O)OC2(CCCCC2)OC1=O,-1.07
8,CCOC(=O)C1CCCN(Cc2nc(Cc3cccc(F)c3)no2)C1 (centres unmarked),-6.6
9,COc1cccc(-c2nc(CS(=O)(=O)CC(=O)NCCc3ccc(OC)cc3OC)c(C)o2)c1,-13
10,CSCCC1NC2(C(=O)Nc3ccc(Cl)cc32)[C@@H]2C(=O)N(C3CCCC3)C(=O)[C@H]12 (some centres unmarked),-8.3
11,COc1ccccc1CNC1CCCc2ccccc21.O=C(O)C(=O)O (centres unmarked),-6.19
12,CN(Cc1ccc(Cl)cc1)C(=O)c1ccc(S(=O)(=O)NCc2ccco2)cc1,-51.8
13,Cc1cccc(NC(=S)N2CCC(N(C)CC3CCCO3)CC2)c1 (centres unmarked),-32.3
14,CCC1CCc2sc(C(=O)NCC(c3ccc(OC)cc3)N3CCCC3)cc2C1 (centres unmarked),-71
15,O=C(c1ccc(NS(=O)(=O)c2cccs2)cc1)N1CCOCC1,14.4
16,Cc1ccc2nc(N3CCN(CCO)CC3)nc(-c3ccccc3)c2c1,-54.4
17,C[C@]12CCC3C(CC[C@H]4CCCC[C@]34C)C1CC[C@@]2(O)CNCCO (some centres unmarked),15.6
18,Cc1ccc(CN2CCN(Cc3ccc4cc(F)ccc4n3)CC2CCO)o1 (centres unmarked),-30.6
19,COc1ccccc1C1CC(c2ccccc2)=NN1S(=O)(=O)c1ccccc1 (centres unmarked),12
20,COc1ccccc1NC(=O)CSc1nc(=O)n(CCN(C)C)c2c1CCCC2,-40.4

# Source: paper PMC4336329 (PLoS ONE, 2015)
